# Where a name gives a salt, the structure may show the parent alone. ± gives the standard deviation of the averaged measurements.
# System: A549
# Assay: relative viability (normalised to negative control = 1, bortezomib = 0) (fraction); higher = less cytotoxic
# Settings: inflammatory serum-free RHB-A with cytokines + LPS, 5 d + 24 h CellTiter-Blue
# [1] = compound 30 nM, GSK126 pretreatment: 5 uM GSK126
# [2] = compound 30 nM, GSK126 pretreatment: none (vehicle)
# [3] = compound 300 nM, GSK126 pretreatment: 5 uM GSK126
# [4] = compound 300 nM, GSK126 pretreatment: none (vehicle)
SMILES,relative viability [1],relative viability [2],relative viability [3],relative viability [4]
Cc1ccc(S(=O)(=O)Nc2nc3ccccc3nc2Nc2ccc3nsnc3c2)cc1,0.8 ± 0.092,0.774 ± 0.06,0.748 ± 0.14,0.842 ± 0.06
NC(=O)c1ccc(-c2nc(-c3ccccn3)c(-c3ccc4c(c3)OCO4)[nH]2)cc1,0.825 ± 0.08,0.814 ± 0.1,0.817 ± 0.073,0.882 ± 0.1
CC[C@]1(O)C[C@@H]2CN(CCc3c([nH]c4ccccc34)[C@@](C(=O)OC)(c3cc4c(cc3OC)N(C)[C@H]3[C@@](O)(C(=O)OC)[C@H](OC(C)=O)[C@]5(CC)C=CCN6CC[C@]43[C@@H]65)C2)C1 [Vinblastine sulfate salt; Vinblastine sulfate],0.447 ± 0.011,0.286 ± 0.039,0.277 ± 0.024,0.255 ± 0.022
CNC(=O)Nc1ccc(-c2nc(N3CC4CCC(C3)O4)c3cnn(C4CCC5(CC4)OCCO5)c3n2)cc1,0.424 ± 0.074,0.432 ± 0.012,0.226 ± 0.011,0.237 ± 0.035
CN1CCN(CCOc2cc(OC3CCOCC3)c3c(Nc4c(Cl)ccc5c4OCO5)ncnc3c2)CC1 [AZD0530(Saracatinib)],0.831 ± 0.073,0.827 ± 0.071,0.746 ± 0.057,0.914 ± 0.038
"O=NN(CCCl)C(=O)NC1CCCCC1 [Lomustine, CCNU; Lomustine]",0.967 ± 0.15,0.973 ± 0.15,1.03 ± 0.11,0.976 ± 0.079
CC(C)CC(=O)Nc1n[nH]c2c1CN(C(=O)C1CCN(C)CC1)C2(C)C,0.84 ± 0.097,0.829 ± 0.069,0.761 ± 0.077,0.787 ± 0.033
CCOc1ccn(-c2ccc(F)cc2)c(=O)c1C(=O)Nc1ccc(Oc2ccnc(N)c2Cl)c(F)c1,0.905 ± 0.21,0.914 ± 0.17,0.977 ± 0.21,1.08 ± 0.16
N#Cc1c(O)c2c(-c3ccc(-c4ccccc4O)cc3)csc2[nH]c1=O,0.86 ± 0.15,0.937 ± 0.13,0.938 ± 0.18,0.942 ± 0.11
OCCn1cc(-c2cnc3nnn(Cc4ccc5ncccc5c4)c3n2)cn1,0.969 ± 0.045,0.9847 ± 0.0075,0.972 ± 0.058,0.9557 ± 0.0093
C[C@]12CC[C@H](O)CC1=CC[C@@H]1[C@@H]2CC[C@]2(C)C(c3cccnc3)=CC[C@@H]12 [Abiraterone],0.893 ± 0.12,0.869 ± 0.13,0.937 ± 0.15,1.03 ± 0.098
Cc1c(NC(=O)OC[C@@H]2COCCN2)cn2ncnc(Nc3ccc4c(cnn4Cc4cccc(F)c4)c3)c12,0.806 ± 0.16,0.802 ± 0.081,0.56 ± 0.088,0.621 ± 0.052
CNC(=O)c1c(F)cccc1Nc1nc(Nc2cc3c(cc2OC)CCN3C(=O)CN(C)C)nc2[nH]ccc12,0.762 ± 0.059,0.792 ± 0.067,0.295 ± 0.019,0.431 ± 0.015
CCCS(=O)(=O)Nc1ccc(F)c(C(=O)c2c[nH]c3ncc(Cl)cc23)c1F,0.771 ± 0.062,0.725 ± 0.028,0.851 ± 0.19,1.02 ± 0.074
Cn1cc(-c2ccc3nnc(C(F)(F)c4ccc5ncccc5c4)n3n2)cn1,0.954 ± 0.11,0.904 ± 0.029,1.001 ± 0.009,0.947 ± 0.026
O=C1NC(=O)/C(=C/c2ccc(-c3ccc(F)cc3O)o2)S1,0.977 ± 0.15,0.857 ± 0.062,0.744 ± 0.082,0.839 ± 0.1
NCC(=O)CCC(=O)O [Aminolevulinic acid hydrochloride; Aminolevulinic acid],1.08 ± 0.17,0.985 ± 0.1,1.05 ± 0.12,0.981 ± 0.053
C[C@@H]1CN(CC(=O)Nc2ccc3c(c2)Cc2cccc(-c4cc(=O)cc(N5CCOCC5)o4)c2S3)C[C@H](C)O1,0.816 ± 0.029,0.857 ± 0.089,0.907 ± 0.043,0.943 ± 0.024
CC(C)(C)c1cnc(CSc2cnc(NC(=O)C3CCNCC3)s2)o1,0.859 ± 0.1,0.811 ± 0.056,-0.00432 ± 0.0019,-0.0017 ± 0.0016
CO[C@@]12[C@H](COC(N)=O)C3=C(C(=O)C(C)=C(N)C3=O)N1C[C@@H]1N[C@@H]12 [Mitomycin; Mitomycin C],0.827 ± 0.16,0.845 ± 0.092,0.58 ± 0.1,0.47 ± 0.05
Clc1ccc(C2(c3ccc(-c4cn[nH]c4)cc3)CCNCC2)cc1,0.706 ± 0.086,0.77 ± 0.055,0.734 ± 0.044,0.854 ± 0.012
Nc1cccc2c1CN(C1CCC(=O)NC1=O)C2=O (configuration not stated) [Lenalidomide],0.854 ± 0.11,0.789 ± 0.061,0.882 ± 0.059,0.82 ± 0.035
Oc1cccc(-c2nc(N3CCOCC3)c3oc4ncccc4c3n2)c1,0.743 ± 0.082,0.805 ± 0.11,0.113 ± 0.011,0.127 ± 0.025
S=C(NCc1ccc2c(c1)OCO2)N1CCN(c2ncnc3c2oc2ccccc23)CC1 [Amuvatinib (MP-470); MP-470],0.861 ± 0.067,0.848 ± 0.057,0.917 ± 0.15,1.07 ± 0.072
CCS(=O)(=O)Nc1ccc2[nH]c(O)c(C(=Nc3ccc(CN4CCCCC4)cc3)c3ccccc3)c2c1 [Hesperadin],0.652 ± 0.13,0.598 ± 0.063,0.336 ± 0.019,0.331 ± 0.022
CC[C@@H]1C(=O)N(C)c2cnc(Nc3ccc(C(=O)NC4CCN(C)CC4)cc3OC)nc2N1C1CCCC1,0.451 ± 0.03,0.362 ± 0.021,0.212 ± 0.04,0.215 ± 0.02
CCN(CCO)CCCOc1ccc2c(Nc3cc(CC(=O)Nc4cccc(F)c4)[nH]n3)ncnc2c1 [AZD1152-HQPA(Barasertib)],0.73 ± 0.079,0.714 ± 0.031,0.813 ± 0.13,0.696 ± 0.037

SMILES,relative viability [1],relative viability [2],relative viability [3],relative viability [4]
COc1ncc(-c2ccc3nccc(-c4ccnnc4)c3c2)cc1NS(=O)(=O)c1ccc(F)cc1F,0.0446 ± 0.01,0.0459 ± 0.0045,0.00279 ± 0.0028,0.00434 ± 0.0032
COc1cccc2c1C(=O)c1c(O)c3c(c(O)c1C2=O)C[C@@](O)(C(=O)CO)C[C@@H]3O[C@H]1C[C@H](N)[C@H](O)[C@H](C)O1 [Doxorubicin hydrochloride; 4'-Epiadriamycin; Doxorubicin HCl],0.967 ± 0.022,0.9737 ± 0.0065,0.454 ± 0.027,0.463 ± 0.075
COC(=O)Nc1ccc(-c2nc(N3CCOCC3)c3cnn(C4CCN(C(=O)OC)CC4)c3n2)cc1,0.691 ± 0.035,0.715 ± 0.019,0.489 ± 0.036,0.588 ± 0.04
CNC(=O)c1cc(Oc2ccc(NC(=O)Nc3cc(C(C)(C)C)nn3-c3ccc4ncccc4c3)c(F)c2)ccn1 [DCC-2036 (Rebastinib)],1.37 ± 0.1,1.35 ± 0.12,1.48 ± 0.067,1.57 ± 0.06
COc1cc2c(Nc3ccc(NC(=O)c4ccccc4)cc3)ncnc2cc1OCCCN1CCOCC1,1.04 ± 0.053,0.992 ± 0.1,0.963 ± 0.07,0.9853 ± 0.0095
O=c1[nH]c(=O)n([C@H]2C[C@H](O)[C@@H](CO)O2)cc1F [Floxuridine],0.895 ± 0.018,0.886 ± 0.058,0.903 ± 0.037,0.908 ± 0.05
O=C(NOCC1CC1)c1ccc(F)c(F)c1Nc1ccc(I)cc1Cl,0.441 ± 0.038,0.55 ± 0.088,0.256 ± 0.014,0.312 ± 0.033
Cc1cc(Nc2nc(N[C@@H](C)c3ncc(F)cn3)ncc2Cl)[nH]n1,0.912 ± 0.1,0.872 ± 0.08,1.15 ± 0.076,1.13 ± 0.017
CO[C@H]1C[C@@H]2CC[C@@H](C)[C@@](O)(O2)C(=O)C(=O)N2CCCC[C@H]2C(=O)O[C@H]([C@H](C)C[C@@H]2CC[C@@H](OP(C)(C)=O)[C@H](OC)C2)CC(=O)[C@H](C)/C=C(\C)[C@@H](O)[C@@H](OC)C(=O)[C@H](C)C[C@H](C)/C=C/C=C/C=C/1C [Deforolimus(MK-8669)],0.574 ± 0.039,0.591 ± 0.02,0.548 ± 0.03,0.523 ± 0.041
O=c1cc(N2CCOCC2)oc2c(-c3cccc4c3sc3ccccc34)cccc12,0.877 ± 0.026,0.869 ± 0.057,0.922 ± 0.055,0.919 ± 0.072
CCCCCOC(=O)Nc1nc(=O)n([C@@H]2O[C@H](C)[C@@H](O)[C@H]2O)cc1F [Capecitabine],0.858 ± 0.12,0.867 ± 0.12,0.892 ± 0.14,0.965 ± 0.12
CS(=O)(=O)c1ccc(C(=O)Nc2ccc(Cl)c(-c3ccccn3)c2)c(Cl)c1 [Vismodegib],0.993 ± 0.058,0.952 ± 0.12,1.05 ± 0.14,1.03 ± 0.074
Cc1cnc(-c2cnc(NCCNc3ccc(C#N)cn3)nc2-c2ccc(Cl)cc2Cl)[nH]1,0.847 ± 0.064,0.834 ± 0.016,0.788 ± 0.059,0.732 ± 0.097
COc1nc(N)nc2c1ncn2[C@@H]1O[C@H](CO)[C@@H](O)[C@@H]1O [Nelarabine],0.838 ± 0.12,0.875 ± 0.13,0.96 ± 0.16,0.956 ± 0.14
COc1cc2ncnc(Nc3ccc(F)c(Cl)c3)c2cc1OCCCN1CCOCC1 [Gefitinib(Iressa); Gefitinib],0.922 ± 0.11,0.873 ± 0.084,0.488 ± 0.11,0.472 ± 0.045
CNC(=O)c1cc(Oc2ccc(NC(=O)Nc3ccc(Cl)c(C(F)(F)F)c3)c(F)c2)ccn1 [Regorafenib; BAY 73-4506(Regorafenib)],0.913 ± 0.055,0.892 ± 0.016,1.02 ± 0.031,0.913 ± 0.014
COc1ccc(-c2ccc3c(N4CCOCC4)nc(N4C[C@@H](C)O[C@@H](C)C4)nc3n2)cc1CO,0.708 ± 0.013,0.745 ± 0.027,0.428 ± 0.052,0.515 ± 0.086
C#CCC(Cc1cnc2nc(N)nc(N)c2n1)c1ccc(C(=O)N[C@@H](CCC(=O)O)C(=O)O)cc1 (some centres not stated) [pralatrexate],0.878 ± 0.027,0.859 ± 0.075,0.765 ± 0.068,0.896 ± 0.06
CC(C)C[C@H](NC(=O)[C@H](Cc1ccccc1)NC(=O)c1cnccn1)B(O)O [Bortezomib],0.00425 ± 0.0011,0.015 ± 0.0062,0.00234 ± 0.0024,0.00262 ± 0.0014
Oc1ccc(-c2nc(-c3ccc(F)cc3)c(-c3ccncc3)[nH]2)cc1,1.08 ± 0.13,0.954 ± 0.13,1.36 ± 0.066,1.17 ± 0.19
O=c1cc(N2CCOCC2)oc2c(-c3ccccc3)cccc12,0.773 ± 0.033,0.819 ± 0.048,0.748 ± 0.15,0.835 ± 0.068
CC1=C(/C=C/C(C)=C/C=C/C(C)=C/C(=O)O)C(C)(C)CCC1 [Retinoic acid; Tretinoin; 13-cis-retinoic acid],1.04 ± 0.088,0.922 ± 0.043,1.34 ± 0.05,1.14 ± 0.064
CC[C@@H]1C(=O)N(C)c2cnc(Nc3ccc(C(=O)NC4CCC(N5CCN(CC6CC6)CC5)CC4)cc3OC)nc2N1C(C)C (some centres not stated) [BI6727 (Volasertib)],0.404 ± 0.1,0.38 ± 0.095,0.227 ± 0.042,0.249 ± 0.097
CN(C)Cc1cccc(N=C(c2ccccc2)c2c(O)[nH]c3cc(C(N)=O)ccc23)c1,0.984 ± 0.17,0.911 ± 0.16,1.08 ± 0.2,0.942 ± 0.13
CCC1=C[C@@H]2CN(C1)Cc1c([nH]c3ccccc13)[C@@](C(=O)OC)(c1cc3c(cc1OC)N(C)[C@H]1[C@@](O)(C(=O)OC)[C@H](OC(C)=O)[C@]4(CC)C=CCN5CC[C@]31[C@@H]54)C2 [Vinorelbine tartrate],0.403 ± 0.049,0.444 ± 0.021,0.376 ± 0.056,0.307 ± 0.025
c1ccc2c(-c3cnn4cc(-c5ccc(N6CCNCC6)cc5)cnc34)ccnc2c1,1.01 ± 0.16,0.961 ± 0.15,1.1 ± 0.067,1.13 ± 0.093

# — the supplement of paper PMC6279402
